The values below come from PubChem BioAssay AID485344 (National Center for Advancing Translational Sciences (NCATS), 2010).

The whole screen tested about 340,000 compounds, of which about 6,900 (2%) were called active. Rule as the data show it: active = inhibition above about 30%; inactive = below that, where a call was filed. Only a selection was taken, and actives are over-represented in it overall.

For this assay, the target named is D(2) dopamine receptor (Homo sapiens) (UniProt P14416). As to the kind of experiment: HTS Assay for Allosteric Antagonists of the Human D2 Dopamine Receptor: Primary Screen for Antagonists. Also: 0% is about no effect. To be noted: HEK293 TREx D2 cells, calcium flux, dopamine EC80; at 10 µM; stronger effect = higher value. The gist of the method: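 Calcium mobilization kinetics were recorded at 1 s intervals in tetracycline-induced HEK293 T-REx D2 cells, first for 180 s after compound addition and then 180 s after EC80 dopamine.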
D(2) dopamine receptor (Homo sapiens), sequence (P14416 whole entry, looked up): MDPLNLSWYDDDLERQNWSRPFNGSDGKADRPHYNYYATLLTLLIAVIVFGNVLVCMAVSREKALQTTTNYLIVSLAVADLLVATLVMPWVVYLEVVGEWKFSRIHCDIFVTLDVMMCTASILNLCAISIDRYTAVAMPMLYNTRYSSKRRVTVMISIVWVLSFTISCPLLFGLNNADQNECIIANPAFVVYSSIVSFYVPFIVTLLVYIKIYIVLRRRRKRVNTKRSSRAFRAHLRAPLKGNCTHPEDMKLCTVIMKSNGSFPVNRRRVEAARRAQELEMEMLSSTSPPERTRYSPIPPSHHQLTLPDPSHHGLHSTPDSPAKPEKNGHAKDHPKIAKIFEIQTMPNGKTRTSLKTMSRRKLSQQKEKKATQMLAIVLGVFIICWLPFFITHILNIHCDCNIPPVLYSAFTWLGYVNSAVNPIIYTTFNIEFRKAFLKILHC
For orientation: Calcium flux is commonly read through the fluorescence of an indicator in the cells.
Take `COc1ccc(-c2nn(-c3ccccc3)cc2/C=C\C(=O)Nc2ccc(C(=O)O)cc2)cc1`: the inhibition was 0.137% (inactive). Then `O=C(NCCCn1ccnc1)c1cc(-c2ccccc2)on1`, with 7.61% (inactive); and `Nc1nnc(SCC(=O)NCC(=O)Nc2ccc(F)c(F)c2F)s1`, with 17.4% (inactive).

As for `CCOc1cc(/C=C/C(=O)OCC(=O)NCCN2C(=O)CSC2=O)ccc1OCC(C)C`, the inhibition is 2.85% (inactive). For `CCN(CC)S(=O)(=O)c1cc(C(=O)Nc2cc(S(=O)(=O)N3CCOCC3)ccc2N2CCCC2)ccc1F` the value was -9.39% (inactive); for `CC(C)(C)OC(=O)NCCCCCNC(=O)c1[nH]cnc1C(=O)Nc1nccs1`, -7.74% (inactive); for `CCCCCCSc1nsc(N)n1`, 51.1% (active). For `Cc1ccc(S(=O)(=O)Cc2cc(-c3ccc(Cl)cc3)no2)cc1` the value was -17% (inactive); for `Cc1ccc(N2C(=O)C3C4C=CC(CC4)C3C2=O)cc1Cl` (centres undefined), -11.1% (inactive). Consider `CCCCn1c(N)c(N(CCC(C)C)C(=O)COC(=O)c2ccc(CC)cc2)c(=O)[nH]c1=O`, for which the inhibition is -24% (inactive). Then `CCOC(=O)c1c(C)oc(C)c(C(=O)OCC)c1=O`, with -5.88% (inactive); and `Nc1ccc(C(=O)N2CCN(S(=O)(=O)c3ccc(Cl)cc3)CC2)cc1[N+](=O)[O-]`, with 1.49% (inactive); and `CC(=O)Nc1ccc(S(=O)(=O)N2CCN(CCCOc3cc(C)ccc3C)CC2)cc1`, with 3.73% (inactive). Then `COc1ccccc1C(CNC(=O)c1ccc(C)c(S(=O)(=O)N2CCCCC2)c1)N(C)C` (centres undefined), with 8.09% (inactive); and `CC(Sc1nnc(C2CC2)n1C1CC1)C(=O)Nc1ccc(C(N)=O)cc1` (centres undefined), with -13.1% (inactive). Then `COc1ccc(CN2C3CCCC2CC(NC(=O)c2cccc(F)c2)C3)cc1` (centres undefined), with 80.1% (active). `O=S(=O)(c1ccc(Br)cc1)c1nc(-c2ccccc2)oc1NCc1cccnc1`: the inhibition was 9.02% (inactive). Then `C[C@H](NC(=O)c1ccccc1)C(=O)OCC(=O)c1c[nH]c2ccccc12`, with -14% (inactive); and `Fc1ccc(N2CCN(Cc3cnc(Oc4ccc(Br)cc4)s3)CC2)cc1`, with 14.3% (inactive).

On to `CN1CCN(CCCCOc2ccccc2-c2ccccc2)CC1`, for which the inhibition was 69.9% (active).

`CCOCCCNCc1ccc(OCc2ccc(F)cc2)c(OC)c1`: the inhibition is 2.04% (inactive). For `CCN1CCCC1CNc1ncnc2c1[nH]c1ccc(F)cc12` (centres undefined) the value was 39.5% (active); for `Cc1cc(C)cc(NC(=O)C(c2ccccc2)N2CCN(CC(=O)N3CCCC3)CC2)c1` (centres undefined), 3.24% (inactive). Consider `CC(=O)Nc1cccc(C(=O)OCC(=O)Nc2nnc(-c3ccccc3)o2)c1`, for which the inhibition is -0.603% (inactive).

On to `COc1ccccc1C(CNC(=O)c1cccc(S(=O)(=O)Nc2ccc(F)cc2)c1)N(C)C` (centres undefined), for which the inhibition was -19.6% (inactive).

In the case of `O=S(=O)(c1ccc(SCc2ccccc2)nc1)N1CCCCCC1`, the inhibition was -5.53% (inactive). In the case of `NC(=O)c1nsc(C(=O)N(CCCN2CCOCC2)C(C(=O)NC2CCCCC2)c2ccc(Cl)cc2)c1N` (centres undefined), the inhibition was 30.5% (active). For `O=C(NCC(c1ccco1)N1CCc2ccccc21)c1cccc(F)c1` (centres undefined) the value was 5.81% (inactive); for `O=C(N[C@@H](Cc1ccccc1)C(=O)OCc1ccccc1)c1nc[nH]c1C(=O)NC1CCNCC1`, 76.1% (active). With `CCc1ccc(CNC(=O)C2CCCN(c3nc4ccccc4o3)C2)cc1` (centres undefined), the inhibition is 39.6% (active). Take `Cc1ccc(CC(=O)Nc2ccc(S(=O)(=O)N3CCOCC3)cc2)cc1C`: the inhibition was 19% (inactive). For `Cc1ccc(NC(=O)Cn2c(C)csc2=O)cc1` the value was -14.9% (inactive); for `Cc1ccccc1OCC(O)CN1CCN(c2ccccn2)CC1` (centres undefined), 87.2% (active); for `O=C(CNc1ccccc1N1CCCC1=O)Nc1cc(Cl)ccc1-n1cncn1`, 8.23% (inactive).

Regarding `CC(C)(C)NC(=O)C(c1ccc(Cl)cc1)N(CCO)C(=O)c1snc(C(N)=O)c1N` (centres undefined), the inhibition is -7.69% (inactive). As to `CCOC(=O)COc1ccc([N+](=O)[O-])cc1`, the inhibition was 5.2% (inactive). Then `CN(C)CCOC1c2ccccc2-c2ccccc21`, with -3.38% (inactive); and `CN(C)C(=O)N=NC(=O)N(C)C`, with 6.75% (inactive); and `CC(C)CN(CC(C)C)C(=O)CN1c2cccc3cccc(c23)S1(=O)=O`, with -10.2% (inactive). For the molecule `CC(=O)c1cccc(NC(=O)c2cc(C)nn2-c2ccccc2)c1`, the inhibition is -7.81% (inactive). In the case of `CCN1CCN(C(c2cccnc2)c2cc(Cl)c3cccnc3c2O)CC1` (centres undefined), the inhibition is 2.31% (inactive). With `COc1ccccc1OC(C)C(=O)Nc1ccc(S(=O)(=O)Nc2nccs2)cc1` (centres undefined), the inhibition was -2.37% (inactive). For `COc1ccc(OCCCCN2CCC(C)CC2)cc1` the value was 7.68% (inactive); for `C=CCN1C(=O)C(O)(CC(=O)c2ccc(Cl)cc2)c2ccccc21` (centres undefined), 0.63% (inactive). On to `COC(=O)c1cccc(NC(=O)c2cccc(N3C(=O)CCC3=O)c2)c1`, for which the inhibition was 0.805% (inactive).

Turning to `COc1ccccc1C(=O)COC(=O)CSCC(=O)Nc1cc(C)on1`, the inhibition is 14.3% (inactive). Then `CCCC(C)C(=O)OCC(=O)Nc1c(Br)cc(C)cc1Br` (centres undefined), with 39.9% (active); and `O=S(=O)(NCCc1ccccn1)c1cc(Cl)cc(Cl)c1O`, with 0.268% (inactive); and `CC(C)OC(=O)CN1C(=O)C(=O)c2ccccc21`, with 2.86% (inactive). On to `CCNC(=O)c1cccc(NC(=O)C2CC(=O)N(CCc3ccccc3)C2)c1` (centres undefined), for which the inhibition is -18% (inactive). Consider `O=S(=O)(c1ccccc1)c1nc(-c2ccccc2)oc1NCCCN1CCOCC1`, for which the inhibition was 47.7% (active). For `O=C(CSc1nc2[nH]c(=O)[nH]c(=O)c2s1)Nc1cccc(F)c1` the value was -3.77% (inactive); for `Cc1cccc(N2CCN(C(=O)c3cccc(N4C(=O)C5C6C=CC(C6)C5C4=O)c3)CC2)c1C` (centres undefined), -3.04% (inactive). With `COc1ccc(F)c(-c2nc(CN3CCC(c4ccccc4)CC3)c(C)o2)c1`, the inhibition is 93.5% (active). Then `O=C(C(Cl)Cl)N1CCN(c2ccccn2)CC1`, with 1.9% (inactive); and `CCOC(=O)[C@H]1[C@H]2COc3ccc(C)cc3[C@@H]2N2C(=O)CN(Cc3ccc(F)cc3)C(=O)[C@@]12C`, with -3.67% (inactive). As for `O=C(c1cccc(C(=O)N2CCN(c3ccc(F)cc3)CC2)c1)N1CCN(c2ccc(F)cc2)CC1`, the inhibition was 19.6% (inactive). Then `COc1ccc(S(=O)(=O)N2CCOCC2)cc1NC(=O)CC1CC2CCC1C2` (centres undefined), with -10.8% (inactive); and `Cc1ccc(S(=O)(=O)N(C)C)cc1NC(=O)CN1c2cccc3cccc(c23)S1(=O)=O`, with 37% (active). For `COC(=O)c1ccc(Cc2ccccc2)o1` the value was -18.3% (inactive). Then `Cc1c(C)c2ccc(OCC(=O)N3CCC(C(=O)O)CC3)c(C)c2oc1=O`, with 2.01% (inactive); and `COc1ccccc1CNC(=O)C1CCN(c2nc3ccccc3o2)CC1`, with 9.79% (inactive).

Take `CC(CN1CCOCC1)OC(=O)c1ccc(C(C)(C)C)cc1` (centres undefined): the inhibition was 70.8% (active).

Take `N#Cc1ccc(CSc2ncccn2)cc1`: the inhibition was -5.83% (inactive). Consider `CN(CC(=O)Nc1c(Cl)cccc1Cl)C(=O)CC1OC(=O)c2ccccc21` (centres undefined), for which the inhibition was 4.45% (inactive). In the case of `CCC1CCC2(CC1)NC(=O)N(CC(=O)Nc1ccc(OC)cc1)C2=O` (centres undefined), the inhibition was 21.9% (inactive). As for `CCN(CC(=O)NCc1cccs1)C(=O)c1ccc(OC)c(S(=O)(=O)N2CCOCC2)c1`, the inhibition is 13.8% (inactive). Then `CCOC(=O)c1c(C)[nH]c2c1-c1ccccc1C(=O)C2=O`, with -2.67% (inactive). For `COc1cccc(CC2(CO)CCCN(Cc3nc(-c4cccs4)oc3C)C2)c1` (centres undefined), the inhibition was -28.2% (inactive). Then `O=C(COC(=O)Cc1ccc(Br)cc1)Nc1ccc(N2CCOCC2)cc1`, with 22.4% (inactive). For `COc1cc(OC)c(N2CC(C(=O)Nc3cc(Cl)ccc3N3CCOCC3)CC2=O)cc1Cl` (centres undefined) the value was -13.1% (inactive); for `Cc1nnc(NC(=O)CSc2nc(C3CCCCC3)nc3ccccc23)s1`, 35.4% (active); for `C/C=C/c1ccc(OCC(O)CN2CCCCCCC2)c(OC)c1` (centres undefined), -10.5% (inactive). For `CN1CCN(CCNC(=O)Nc2ccc([N+](=O)[O-])cc2)CC1` the value was 11.3% (inactive).

In the case of `O=c1ccc(S(=O)(=O)N2CCCC2)cn1Cc1nc(-c2ccccc2)no1`, the inhibition is 15.2% (inactive).

For the molecule `CS(=O)(=O)N(CC(O)Cn1c2ccccc2c2ccccc21)c1cccc2ccccc12` (centres undefined), the inhibition is 31.2% (active). With `Cc1nc2ccccc2c(=O)n1NC(=O)c1ccc(Cl)c([N+](=O)[O-])c1`, the inhibition was 11.3% (inactive).

Consider `Cc1ccccc1NC(=O)Cc1nc(COC(=O)c2ccc(C(F)(F)F)cc2)cs1`, for which the inhibition is 2.02% (inactive). For `COc1cc(-c2nnn(CC(=O)NCc3ccccc3)n2)cc(OC)c1OC` the value was -2.02% (inactive).

Turning to `O=C(Nc1cccc(C(F)(F)F)c1)c1ccc(N2CCNCC2)c([N+](=O)[O-])c1`, the inhibition is 8.47% (inactive). For `Cc1ccc(Cl)cc1NC(=O)COC(=O)CC(C)(C)C` the value was 40.7% (active). For `COC(=O)[C@@H](NC(=O)Nc1cc(Cl)ccc1C)C(C)C` the value was 18.4% (inactive); for `CCOc1ccc(NC(=O)COC(=O)C2CCC(=O)N2)c([N+](=O)[O-])c1` (centres undefined), -10.6% (inactive); for `C=CCc1ccccc1OCC(O)CN1CCN(CCO)CC1` (centres undefined), -21.6% (inactive).

Turning to `Cc1ccc(S(=O)(=O)N2CCCCC2)cc1C(=O)N1CCN(CCO)CC1`, the inhibition is -6.17% (inactive). For the molecule `O=C(OCC(=O)N1CCOCC1)c1ccc2ccccc2c1`, the inhibition is -1.03% (inactive).

In the case of `COc1cc2c(cc1OC)CN(C(C)C(=O)Nc1cccc(S(=O)(=O)N3CCOCC3)c1)CC2` (centres undefined), the inhibition was 15.6% (inactive). Then `CCCCn1c(N)c(N(CCC(C)C)C(=O)c2ccc(COc3ccccc3)o2)c(=O)[nH]c1=O`, with -9.11% (inactive); and `O=C(C1CC(=O)N(c2ccc(Br)cc2)C1)N1CCCC1` (centres undefined), with -3.05% (inactive). Then `O=C(CCNS(=O)(=O)c1ccccc1)NCCSc1ccc(Br)cc1`, with 45.1% (active); and `Cc1ccc2oc(=O)c3cnn(CC(=O)N4CCCCCC4)c3c2c1`, with -0.561% (inactive); and `CCCn1c(N)c(C(=O)CSc2nc3ccccc3c(=O)n2-c2ccc(OC)cc2)c(=O)[nH]c1=O`, with 33.2% (active). For `CC(C)(C)C(=O)CSc1ccc(S(=O)(=O)N2CCCC2)cn1` the value was 5.12% (inactive); for `COc1cccc(N2CC(NS(=O)(=O)c3ccc(Cl)cc3)CC2=O)c1` (centres undefined), 12% (inactive).

By inhibition is commonly meant the relative decrease from the control value, in per cent.
